# Assay results taken from PubChem BioAssay (NCI).
# About 83,000 compounds went through this panel and 20% of them were active in at least one assay; those are over-represented in the sample as a whole.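 Results are percent growth after 48 hours of single-concentration exposure. 100 means growth as in untreated cells, lower positive values show inhibition; negative values down to -100 show cell death.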 A number with no mark means an inactive call. The source made the active and inactive calls. Rule for the calls: active = growth percent below 10; inactive = the rest.
# Tested on: COLO 205 colon
# Assay: NCI-60 one-dose screen, 48 h (100 = growth as untreated, 0 = no growth, -100 = all killed)
# Conditions: 10 µM unless noted
row,SMILES,growth
1,CCN1C(=O)/C(=N\N=C(/C)c2ccc3c(c2)Nc2ccccc2S3)c2cc(Cl)ccc21,89.8%
2,N#Cc1c(-c2cccc3ccccc23)cc(-c2cccc(OCC(=O)O)c2)[nH]c1=O,106%
3,O=C(COc1ccc(NC(=O)Nc2ccccc2)cc1)N=Nc1c(O)[nH]c2ccc([N+](=O)[O-])cc12,-29.9% (active)
